Data on 39 compounds can be found in the supplement of paper PMC12669032.

In one experiment the test system is Roseburia intestinalis. Briefly: growth AUC relative to DMSO control (median of replicates) (fraction); higher = more growth (less inhibition), active = hit call of the paper. The conditions noted are these: 20 µM; 24 h. The gist of the method:
(§1)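 Three biological replicates, each grown on a separate day, were combined as a median for every value. In each, a gut bacterial monoculture in mGAM started at OD600 0.05 and grew anaerobically at 37 °C with 20 µM compound (1% DMSO), with OD600 read hourly over 24 h. Area under the growth curve was normalised against the plate median of solvent-only wells, or against row and column medians on the industrial chemical plate, after the minimum OD was set to 0.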
Regarding `COP(=S)(OC)Oc1nc(Cl)c(Cl)cc1Cl`, the “growth AUC” value is 1 (inactive).
As for `OC(c1ccc(F)cc1)(c1cncnc1)c1ccccc1Cl` (stereo not drawn), the “growth AUC” value is 0.975 (inactive).
Same read-out and setting: the result for `Cc1occc1C(=O)Nc1ccccc1` reads 0.996 (inactive); that for `COCc1c(F)c(F)c(COC(=O)C2C(C=C(C)C)C2(C)C)c(F)c1F` (stereo not drawn), 1 (inactive); that for `COP(=S)(OC)Oc1ccc(S(N)(=O)=O)cc1`, 1.03 (inactive).
On the same count and under the same terms, next, `CC/C(=N\OC/C=C/Cl)C1=C(O)CC(C2CCOCC2)CC1=O` (stereo not drawn): 1.02 (inactive); `CC(Oc1ccc(Oc2nc3ccc(Cl)cc3o2)cc1)C(=O)O` (racemic): 1.12 (inactive).
Same read-out and setting: next, `O=[N+]([O-])c1ccc(O)c([N+](=O)[O-])c1`: 0.912 (inactive).
As to `O=C(O)COc1ccccc1`, the “growth AUC” value was 0.995 (inactive).
`CC(C)N(C(=O)CCl)c1ccccc1`: the “growth AUC” value is 0.963 (inactive).
The same measure, in the same setting: the result for `CCOP(=S)(NC(C)CC)Oc1cc(C)ccc1[N+](=O)[O-]` (stereo not drawn) reads 1.01 (inactive).
On the same count and under the same terms, next, `COP(=S)(OC)SCN1C(=O)c2ccccc2C1=O`: 0.901 (inactive).
`C=CCN(CC=C)C(=O)C(Cl)Cl`: the “growth AUC” value was 1 (inactive).
Same read-out and setting: next, `CC(C)=CC1C(C(=O)OCc2coc(Cc3ccccc3)c2)C1(C)C` (stereo not drawn): 0.921 (inactive); `OC(Cc1ccccc1Cl)(Cn1cncn1)C1(Cl)CC1` (stereo not drawn): 1.05 (inactive); `C[C@@H](Oc1ccc(Oc2ncc(C(F)(F)F)cc2Cl)cc1)C(=O)O`: 0.981 (inactive).
The same measure, in the same setting: the result for `CNc1cnn(-c2cccc(C(F)(F)F)c2)c(=O)c1Cl` reads 1.03 (inactive); that for `Cc1nc(N(C)C=O)nc(OC(=O)N(C)C)c1C`, 0.964 (inactive).
Still for that read-out and setting: the result for `CC1(C)C(C=C(Cl)Cl)C1C(=O)OC(C#N)c1cccc(Oc2ccccc2)c1` (stereo not drawn) reads 0.871 (inactive); that for `COC(=O)NCc1cc(/C(C)=N\OCc2cccc(C)n2)ccc1Cl`, 1.01 (inactive).
In the case of `O=C(O)c1cc(Cl)ccc1Cl`, the “growth AUC” value is 0.993 (inactive).
As to `O=[N+]([O-])c1ccccc1`, the “growth AUC” value was 0.963 (inactive).
For `CC(=O)O.CC(=O)O.CC(=O)O.NC(N)=NCCCCCCCCNCCCCCCCCN=C(N)N`, the “growth AUC” value was 0.029 (active).
On to `COc1ccc(/C(=C/C(=O)N2CCOCC2)c2ccc(Cl)cc2)cc1OC`, for which the “growth AUC” value was 1.06 (inactive).
With `CCOC(=O)CCN(Cc1ccccc1)SN(C)C(=O)O/N=C(/C)SC`, the “growth AUC” value is 0.987 (inactive).
As to `CN/C(=N\[N+](=O)[O-])NCc1cnc(Cl)s1`, the “growth AUC” value was 1.05 (inactive).
For `BrCCBr`, the “growth AUC” value was 1.06 (inactive).
In the case of `CC(Cl)(Cl)C(=O)O`, the “growth AUC” value is 1.01 (inactive).
Same read-out and setting: next, `CCOP(=S)(OCC)SCn1c(=O)oc2cc(Cl)ccc21`: 0.932 (inactive).
Still for that read-out and setting: next, `COP(=O)(OC)OC=C(Cl)Cl`: 0.985 (inactive).
Same read-out and setting: the result for `CCS(=O)(=O)Cc1ccccc1OC(=O)NC` reads 0.964 (inactive).
For the compound `COC(=O)C(C)N(C(=O)Cc1ccccc1)c1c(C)cccc1C` (stereo not drawn), the “growth AUC” value was 0.975 (inactive).
On the same count and under the same terms, the result for `CCCN(CCC)c1c([N+](=O)[O-])cc(S(C)(=O)=O)cc1[N+](=O)[O-]` reads 0.894 (inactive); that for `CCc1cc(C)cc(CC)c1-c1c(OC(=O)C(C)(C)C)n2n(c1=O)CCOCC2`, 0.981 (inactive); that for `O=C1C(Cl)=C(Cl)C(=O)C(Cl)=C1Cl`, 0.995 (inactive).
Turning to `N#Cc1nn(-c2c(Cl)cc(C(F)(F)F)cc2Cl)c(N)c1S(=O)(=O)C(F)(F)F`, the “growth AUC” value was 0.965 (inactive).
Still for that read-out and setting: next, `OC(c1ccc(Cl)cc1)(c1ccc(Cl)cc1)C(Cl)(Cl)Cl`: 0.891 (inactive); `CC1(C)C(/C=C(\Cl)c2ccc(Cl)cc2)C1C(=O)OC(C#N)c1ccc(F)c(Oc2ccccc2)c1` (stereo not drawn): 1.07 (inactive); `Oc1c(Cl)ccc(Cl)c1Cl`: 0.951 (inactive).

For another experiment, the system named is Streptococcus salivarius. The description is as above. The settings on record: 20 µM; 24 h. In outline:
as §1
Regarding `COP(=S)(OC)Oc1nc(Cl)c(Cl)cc1Cl`, the “growth AUC” value was 1.02 (inactive).
The same measure, in the same setting: the result for `OC(c1ccc(F)cc1)(c1cncnc1)c1ccccc1Cl` (stereo not drawn) reads 0.996 (inactive).
Consider `Cc1occc1C(=O)Nc1ccccc1`, for which the “growth AUC” value was 0.995 (inactive).
On the same count and under the same terms, the result for `COCc1c(F)c(F)c(COC(=O)C2C(C=C(C)C)C2(C)C)c(F)c1F` (stereo not drawn) reads 1.06 (inactive); that for `COP(=S)(OC)Oc1ccc(S(N)(=O)=O)cc1`, 0.985 (inactive); that for `CC/C(=N\OC/C=C/Cl)C1=C(O)CC(C2CCOCC2)CC1=O` (stereo not drawn), 0.994 (inactive).
On to `CC(Oc1ccc(Oc2nc3ccc(Cl)cc3o2)cc1)C(=O)O` (racemic), for which the “growth AUC” value is 0.999 (inactive).
Still for that read-out and setting: next, `O=[N+]([O-])c1ccc(O)c([N+](=O)[O-])c1`: 0.992 (inactive); `O=C(O)COc1ccccc1`: 0.994 (inactive); `CC(C)N(C(=O)CCl)c1ccccc1`: 1.04 (inactive).
On the same count and under the same terms, next, `CCOP(=S)(NC(C)CC)Oc1cc(C)ccc1[N+](=O)[O-]` (stereo not drawn): 0.976 (inactive).
Same read-out and setting: the result for `COP(=S)(OC)SCN1C(=O)c2ccccc2C1=O` reads 0.979 (inactive); that for `C=CCN(CC=C)C(=O)C(Cl)Cl`, 0.99 (inactive).
Regarding `CC(C)=CC1C(C(=O)OCc2coc(Cc3ccccc3)c2)C1(C)C` (stereo not drawn), the “growth AUC” value was 0.99 (inactive).
The same measure, in the same setting: the result for `OC(Cc1ccccc1Cl)(Cn1cncn1)C1(Cl)CC1` (stereo not drawn) reads 0.998 (inactive); that for `C[C@@H](Oc1ccc(Oc2ncc(C(F)(F)F)cc2Cl)cc1)C(=O)O`, 0.999 (inactive).
On the same count and under the same terms, the result for `CNc1cnn(-c2cccc(C(F)(F)F)c2)c(=O)c1Cl` reads 0.976 (inactive); that for `Cc1nc(N(C)C=O)nc(OC(=O)N(C)C)c1C`, 0.999 (inactive); that for `CC1(C)C(C=C(Cl)Cl)C1C(=O)OC(C#N)c1cccc(Oc2ccccc2)c1` (stereo not drawn), 0.937 (inactive).
Still for that read-out and setting: next, `COC(=O)NCc1cc(/C(C)=N\OCc2cccc(C)n2)ccc1Cl`: 0.974 (inactive); `O=C(O)c1cc(Cl)ccc1Cl`: 1.01 (inactive).
Turning to `O=[N+]([O-])c1ccccc1`, the “growth AUC” value was 1.01 (inactive).
As for `CC(=O)O.CC(=O)O.CC(=O)O.NC(N)=NCCCCCCCCNCCCCCCCCN=C(N)N`, the “growth AUC” value was 0.454 (active).
Turning to `COc1ccc(/C(=C/C(=O)N2CCOCC2)c2ccc(Cl)cc2)cc1OC`, the “growth AUC” value was 0.987 (inactive).
The same measure, in the same setting: next, `CCOC(=O)CCN(Cc1ccccc1)SN(C)C(=O)O/N=C(/C)SC`: 0.976 (inactive); `CN/C(=N\[N+](=O)[O-])NCc1cnc(Cl)s1`: 1 (inactive); `BrCCBr`: 1.01 (inactive).
On the same count and under the same terms, next, `CC(Cl)(Cl)C(=O)O`: 1.01 (inactive); `CCOP(=S)(OCC)SCn1c(=O)oc2cc(Cl)ccc21`: 0.98 (inactive); `COP(=O)(OC)OC=C(Cl)Cl`: 1.03 (inactive).
Still for that read-out and setting: the result for `CCS(=O)(=O)Cc1ccccc1OC(=O)NC` reads 0.927 (inactive).
In the case of `COC(=O)C(C)N(C(=O)Cc1ccccc1)c1c(C)cccc1C` (stereo not drawn), the “growth AUC” value was 0.96 (inactive).
Same read-out and setting: the result for `CCCN(CCC)c1c([N+](=O)[O-])cc(S(C)(=O)=O)cc1[N+](=O)[O-]` reads 0.966 (inactive); that for `CCc1cc(C)cc(CC)c1-c1c(OC(=O)C(C)(C)C)n2n(c1=O)CCOCC2`, 1.02 (inactive).
Still for that read-out and setting: the result for `O=C1C(Cl)=C(Cl)C(=O)C(Cl)=C1Cl` reads 1.01 (inactive); that for `N#Cc1nn(-c2c(Cl)cc(C(F)(F)F)cc2Cl)c(N)c1S(=O)(=O)C(F)(F)F`, 0.548 (active); that for `OC(c1ccc(Cl)cc1)(c1ccc(Cl)cc1)C(Cl)(Cl)Cl`, 0.874 (inactive).
Still for that read-out and setting: next, `CC1(C)C(/C=C(\Cl)c2ccc(Cl)cc2)C1C(=O)OC(C#N)c1ccc(F)c(Oc2ccccc2)c1` (stereo not drawn): 1.03 (inactive); `Oc1c(Cl)ccc(Cl)c1Cl`: 0.964 (inactive).
